For 29 targets, log2 fold change results are on record in the supplement of paper PMC10849652.

The full data set covers some 8,800 targets. This sample favours those with a hit. About 0.5% of all pairs of compound and target were hits. Unmarked numbers belong to inactive results.

Chain of UniProt Q8WXB1 (Q8WXB1 whole entry, looked up): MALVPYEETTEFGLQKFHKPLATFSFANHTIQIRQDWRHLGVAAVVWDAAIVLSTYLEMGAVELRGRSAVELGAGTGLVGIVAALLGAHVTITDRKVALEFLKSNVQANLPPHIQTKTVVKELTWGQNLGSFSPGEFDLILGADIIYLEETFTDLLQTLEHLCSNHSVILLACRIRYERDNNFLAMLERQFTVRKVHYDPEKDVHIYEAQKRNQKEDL
Chain of UniProt Q96NW7 (Q96NW7 whole entry, looked up): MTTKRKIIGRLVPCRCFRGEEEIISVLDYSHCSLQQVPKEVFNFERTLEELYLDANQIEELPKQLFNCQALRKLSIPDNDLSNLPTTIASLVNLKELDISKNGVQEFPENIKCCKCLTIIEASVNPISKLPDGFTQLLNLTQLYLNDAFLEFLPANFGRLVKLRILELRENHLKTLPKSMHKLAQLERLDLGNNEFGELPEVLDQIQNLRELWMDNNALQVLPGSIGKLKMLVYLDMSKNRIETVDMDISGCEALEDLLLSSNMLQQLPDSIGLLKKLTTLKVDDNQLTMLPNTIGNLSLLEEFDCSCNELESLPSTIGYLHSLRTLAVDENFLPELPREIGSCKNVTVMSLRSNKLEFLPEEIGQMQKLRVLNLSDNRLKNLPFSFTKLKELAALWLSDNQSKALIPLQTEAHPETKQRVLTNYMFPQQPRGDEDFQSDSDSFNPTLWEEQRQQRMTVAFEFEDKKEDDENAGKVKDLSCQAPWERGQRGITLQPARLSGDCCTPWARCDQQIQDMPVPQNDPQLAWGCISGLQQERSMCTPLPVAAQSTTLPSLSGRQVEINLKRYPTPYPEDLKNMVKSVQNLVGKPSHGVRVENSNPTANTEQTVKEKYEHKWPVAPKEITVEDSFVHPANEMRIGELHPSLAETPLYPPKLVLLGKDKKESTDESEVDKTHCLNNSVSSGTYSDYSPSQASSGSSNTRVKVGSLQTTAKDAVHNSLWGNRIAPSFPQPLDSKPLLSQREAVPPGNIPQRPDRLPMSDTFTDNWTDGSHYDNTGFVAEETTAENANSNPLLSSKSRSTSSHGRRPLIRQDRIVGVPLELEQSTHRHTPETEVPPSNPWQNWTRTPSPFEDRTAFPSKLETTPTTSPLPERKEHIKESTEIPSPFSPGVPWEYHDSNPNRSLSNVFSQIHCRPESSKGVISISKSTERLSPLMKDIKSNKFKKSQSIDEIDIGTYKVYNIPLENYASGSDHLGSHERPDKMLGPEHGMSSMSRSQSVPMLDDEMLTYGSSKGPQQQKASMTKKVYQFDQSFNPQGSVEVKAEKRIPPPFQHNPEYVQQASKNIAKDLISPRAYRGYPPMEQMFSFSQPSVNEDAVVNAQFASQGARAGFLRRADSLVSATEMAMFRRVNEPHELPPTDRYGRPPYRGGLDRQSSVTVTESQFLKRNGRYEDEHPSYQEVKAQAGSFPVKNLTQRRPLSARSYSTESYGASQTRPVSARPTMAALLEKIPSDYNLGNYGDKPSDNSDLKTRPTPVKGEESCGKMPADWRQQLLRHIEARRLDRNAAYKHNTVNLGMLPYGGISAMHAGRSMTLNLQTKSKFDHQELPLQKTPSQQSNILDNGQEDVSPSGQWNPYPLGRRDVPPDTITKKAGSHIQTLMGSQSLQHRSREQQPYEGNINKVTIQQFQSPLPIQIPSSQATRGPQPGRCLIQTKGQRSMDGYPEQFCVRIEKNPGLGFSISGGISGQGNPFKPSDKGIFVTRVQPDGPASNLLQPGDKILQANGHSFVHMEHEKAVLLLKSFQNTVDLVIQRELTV
Chain of UniProt O95819 (O95819 whole entry, looked up): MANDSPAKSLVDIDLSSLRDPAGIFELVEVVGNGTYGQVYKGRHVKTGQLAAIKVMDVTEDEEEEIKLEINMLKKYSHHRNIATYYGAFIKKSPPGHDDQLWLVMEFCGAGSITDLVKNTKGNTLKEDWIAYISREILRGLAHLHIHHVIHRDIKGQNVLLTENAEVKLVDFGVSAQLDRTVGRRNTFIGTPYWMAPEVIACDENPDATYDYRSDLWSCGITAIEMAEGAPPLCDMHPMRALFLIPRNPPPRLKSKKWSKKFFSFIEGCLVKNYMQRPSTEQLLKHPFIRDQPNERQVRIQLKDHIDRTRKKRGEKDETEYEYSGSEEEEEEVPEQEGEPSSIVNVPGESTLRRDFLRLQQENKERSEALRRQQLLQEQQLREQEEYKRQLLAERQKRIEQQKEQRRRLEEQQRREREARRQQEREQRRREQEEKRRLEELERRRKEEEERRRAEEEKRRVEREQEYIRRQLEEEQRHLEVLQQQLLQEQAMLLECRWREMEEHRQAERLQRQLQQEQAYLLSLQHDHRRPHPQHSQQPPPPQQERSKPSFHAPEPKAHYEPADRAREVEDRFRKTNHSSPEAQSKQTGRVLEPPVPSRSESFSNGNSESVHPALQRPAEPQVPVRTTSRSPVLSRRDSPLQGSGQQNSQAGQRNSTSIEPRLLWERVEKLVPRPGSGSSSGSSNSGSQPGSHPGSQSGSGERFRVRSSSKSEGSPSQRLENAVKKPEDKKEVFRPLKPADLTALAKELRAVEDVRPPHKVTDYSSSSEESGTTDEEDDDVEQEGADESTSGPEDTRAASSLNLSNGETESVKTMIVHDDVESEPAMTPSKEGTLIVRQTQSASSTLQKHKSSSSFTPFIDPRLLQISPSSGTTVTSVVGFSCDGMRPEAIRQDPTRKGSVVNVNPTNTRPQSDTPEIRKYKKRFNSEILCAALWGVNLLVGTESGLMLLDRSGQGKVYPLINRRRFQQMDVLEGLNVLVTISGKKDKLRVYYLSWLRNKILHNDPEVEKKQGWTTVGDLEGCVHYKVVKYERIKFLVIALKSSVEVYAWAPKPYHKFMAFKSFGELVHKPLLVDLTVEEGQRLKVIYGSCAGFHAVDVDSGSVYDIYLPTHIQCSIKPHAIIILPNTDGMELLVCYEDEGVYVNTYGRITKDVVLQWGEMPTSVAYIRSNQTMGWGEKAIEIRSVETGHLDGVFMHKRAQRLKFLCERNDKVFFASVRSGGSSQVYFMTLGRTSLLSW
Chain of UniProt O15243 (O15243 whole entry, looked up): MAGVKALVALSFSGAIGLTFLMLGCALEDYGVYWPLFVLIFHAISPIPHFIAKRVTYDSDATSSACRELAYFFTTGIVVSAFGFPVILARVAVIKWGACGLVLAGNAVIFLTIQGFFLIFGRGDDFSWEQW
Chain of UniProt Q71SY5 (Q71SY5 whole entry, looked up): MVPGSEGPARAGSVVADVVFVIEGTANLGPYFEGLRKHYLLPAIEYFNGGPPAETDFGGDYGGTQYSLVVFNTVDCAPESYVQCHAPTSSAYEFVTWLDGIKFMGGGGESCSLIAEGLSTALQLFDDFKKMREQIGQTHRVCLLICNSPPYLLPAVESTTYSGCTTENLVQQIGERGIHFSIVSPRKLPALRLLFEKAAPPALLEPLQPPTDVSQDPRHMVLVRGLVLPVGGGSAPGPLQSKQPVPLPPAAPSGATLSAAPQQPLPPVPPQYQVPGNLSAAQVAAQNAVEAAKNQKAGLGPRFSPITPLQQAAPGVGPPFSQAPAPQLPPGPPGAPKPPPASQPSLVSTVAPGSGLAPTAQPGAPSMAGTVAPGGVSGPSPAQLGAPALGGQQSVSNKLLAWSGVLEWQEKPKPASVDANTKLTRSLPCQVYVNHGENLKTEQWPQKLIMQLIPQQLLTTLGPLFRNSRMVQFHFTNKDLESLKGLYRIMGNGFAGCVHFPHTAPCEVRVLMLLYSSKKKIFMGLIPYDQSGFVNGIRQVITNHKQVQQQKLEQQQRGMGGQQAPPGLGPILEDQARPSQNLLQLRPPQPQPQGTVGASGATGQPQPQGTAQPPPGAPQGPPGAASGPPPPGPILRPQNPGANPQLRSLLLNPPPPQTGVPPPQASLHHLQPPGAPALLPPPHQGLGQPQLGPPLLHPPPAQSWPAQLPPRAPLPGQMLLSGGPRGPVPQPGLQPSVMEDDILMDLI
Chain of UniProt Q16553 (Q16553 whole entry, looked up): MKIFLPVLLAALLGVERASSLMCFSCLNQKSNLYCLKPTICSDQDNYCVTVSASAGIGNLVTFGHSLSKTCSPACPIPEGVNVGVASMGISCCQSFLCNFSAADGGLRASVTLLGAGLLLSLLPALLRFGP
Chain of UniProt Q9NWR8 (Q9NWR8 whole entry, looked up): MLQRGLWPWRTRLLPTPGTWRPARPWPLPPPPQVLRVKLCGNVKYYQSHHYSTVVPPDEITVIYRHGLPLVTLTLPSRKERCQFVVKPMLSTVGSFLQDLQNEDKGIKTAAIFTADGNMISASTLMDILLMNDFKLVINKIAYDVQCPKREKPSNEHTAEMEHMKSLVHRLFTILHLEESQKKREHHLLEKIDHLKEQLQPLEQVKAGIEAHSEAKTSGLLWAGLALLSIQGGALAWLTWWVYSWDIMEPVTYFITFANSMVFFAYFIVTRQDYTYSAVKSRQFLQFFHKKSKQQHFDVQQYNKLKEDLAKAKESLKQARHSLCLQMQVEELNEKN
Chain of UniProt P53667 (P53667 whole entry, looked up): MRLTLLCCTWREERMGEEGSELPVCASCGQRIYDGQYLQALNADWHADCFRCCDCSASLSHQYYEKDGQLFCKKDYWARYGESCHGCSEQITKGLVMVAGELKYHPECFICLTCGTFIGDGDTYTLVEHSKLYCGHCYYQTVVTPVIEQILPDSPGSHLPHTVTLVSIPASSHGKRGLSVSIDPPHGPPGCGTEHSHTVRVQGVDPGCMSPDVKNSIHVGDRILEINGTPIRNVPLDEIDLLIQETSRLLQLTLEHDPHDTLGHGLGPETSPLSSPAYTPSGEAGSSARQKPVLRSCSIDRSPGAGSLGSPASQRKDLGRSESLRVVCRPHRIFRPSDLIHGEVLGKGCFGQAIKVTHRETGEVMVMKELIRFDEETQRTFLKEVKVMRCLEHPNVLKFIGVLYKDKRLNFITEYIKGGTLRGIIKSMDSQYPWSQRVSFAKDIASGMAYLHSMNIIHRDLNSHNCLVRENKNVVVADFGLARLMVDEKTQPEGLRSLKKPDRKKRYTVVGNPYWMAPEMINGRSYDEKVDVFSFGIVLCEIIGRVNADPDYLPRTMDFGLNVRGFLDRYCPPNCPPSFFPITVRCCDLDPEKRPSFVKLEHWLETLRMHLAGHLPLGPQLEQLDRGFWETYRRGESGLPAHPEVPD

Compound in one experiment: C=CC(=O)N1CCC[C@@H](n2nc(-c3ccc(Oc4ccccc4)cc3)c3c(N)ncnc32)C1 [ibrutinib]
As to the kind of experiment: log2 fold change, soluble protein after heating vs DMSO (PISA); higher = thermal stabilisation; K562 lysate, 10 uM; active = over 0.2 and 3.5 SD of the protein, either way, in both replicates (recomputed). Summed up:
(§1)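 The values are log-two fold changes in thermal stability compared with solvent controls and come from duplicates. They were obtained by TMTpro 16plex LC-MS/MS, with channel sums equalised, on the supernatant after 21,000xg for 90 min. That supernatant came from crude K562 extract at 1 mg/mL protein treated with 10 μM compound for 30 min, heated for 3 min across 48°C-58°C, pooled and brought to 0.5% NP-40 at 4°C.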
Take MCUB (UniProt Q9NWR8): the log2 fold change was 0.127. On the same count and under the same terms, the value for MEGF8 (UniProt Q7Z7M0) was 0; that for MAN2B2 (UniProt Q9Y2E5) was -0.019. The same measure, in the same setting: next, MRPL27 (UniProt Q9P0M9): -0.046.

For LEPROT (UniProt O15243), the log2 fold change was 0.005.

Consider LIMK1 (UniProt P53667), for which the log2 fold change was 0.546 (active).

As for MRPL30 isoform 2 (UniProt Q8TCC3), the log2 fold change is 0.01. As for LRRC7 (UniProt Q96NW7), the log2 fold change is -0.081. In the case of METTL21A (UniProt Q8WXB1), the log2 fold change was 0.006.

With LY6E (UniProt Q16553), the log2 fold change is -0.032.

Turning to MED25 isoform 3 (UniProt Q71SY5), the log2 fold change was -0.034. Still for that read-out and setting: next, MAP4K4 isoform 6 (UniProt O95819): 0.056; KIFC3 isoform 6 (UniProt Q9BVG8): 0; MME (UniProt P08473): 0.286. The same measure, in the same setting: next, KLC1 isoform 10 (UniProt Q07866): 0.235; KIF21A (UniProt H0YI78): -0.187.

Compound in another experiment: CC(=O)c1cnc2ccc(-c3cc(Cl)c(O)c(Cl)c3)nc2c1N[C@H]1CC[C@H](CN(C)C)CC1
The experiment is described as above. Summed up:
as §1
Regarding MPDZ (UniProt O75970), the log2 fold change was 0.264. On the same count and under the same terms, the value for KIF3C (UniProt O14782) was -0.041; that for MRPL22 (UniProt Q9NWU5) was 0.001; that for LRIF1 (UniProt Q5T3J3) was -0.088.

In the case of MCUB (UniProt Q9NWR8), the log2 fold change was 0.013. On the same count and under the same terms, next, MAN2B2 (UniProt Q9Y2E5): -0.026; MRPL27 (UniProt Q9P0M9): -0.057.

Take KIF18B (UniProt Q86Y91): the log2 fold change was -0.157. Same read-out and setting: next, LRRIQ1 (UniProt Q96JM4): -0.036; LGALS3BP (UniProt Q08380): 0.061.

Consider KRAS (UniProt P01116), for which the log2 fold change was 0.006. Same read-out and setting: next, MDM1 (UniProt Q8TC05): -0.006; LEPROT (UniProt O15243): -0.273. Regarding LIMK1 (UniProt P53667), the log2 fold change was -0.04. Still for that read-out and setting: next, MED28 (UniProt Q9H204): -0.067; MRPL30 isoform 2 (UniProt Q8TCC3): 0.043. Same read-out and setting: next, LRRC7 (UniProt Q96NW7): 0.026; KRAS isoform 2 (UniProt P01116): 0.05; METTL21A (UniProt Q8WXB1): -0.106.

As for LRP1 (UniProt Q07954), the log2 fold change was -0.017.

LY6E (UniProt Q16553): the log2 fold change was 0.028.

Regarding MAPK7 (UniProt Q13164), the log2 fold change was 0.388 (active). Same read-out and setting: the value for MED25 isoform 3 (UniProt Q71SY5) was 0.001. Same read-out and setting: next, MAP4K4 isoform 6 (UniProt O95819): 0.001; MME (UniProt P08473): -0.093. Same read-out and setting: the value for KIF21A (UniProt H0YI78) was -0.073.
